From PubChem BioAssay (NCATS)
Records with an inconclusive call do not appear. Calls of active or inactive are those of the source. Unless noted, the call rests on the fitted dose curve; in most records, active means well fitted curve in either direction with a large enough effect (not every such curve was filed as active); inconclusive means small, poorly fitted or top-dose-only effect, or another doubt; inactive means flat fitted curve, though single readings scatter.

Assays:
[1] = AP1 Signaling Pathway (AID 357); settings: ME-180 AP-1-bla reporter, EGF-induced, beta-lactamase ratio, 5 h; at 17.2 µM (top of the series) unless noted;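 further: ME-180 reporter cells stimulated with EGF at its EC50 level; on the % scale 0 is the no-effect control and ±100 the full control effect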
Summary of the method: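 Read-out was the 460nm/530nm emission ratio (excitation 405nm) after CCF4 loading for 2.5 hours at room temperature. Cells carried an AP-1-driven beta-lactamase reporter, were stimulated with EC50 EGF plus compound for 5 hours, and AC50 values came from titrations.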

[2] = Stat Signaling Pathway (AID 446); settings: ME-180 SIE beta-lactamase reporter, IL-6 stimulated, 5 h; at 17.2 µM (top of the series) unless noted;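 further: ME-180 cervical cancer cells given 40 pM IL-6 alongside compound; SIE-controlled beta-lactamase reporter measured as 460/530 nm FRET emission ratio; on the % scale 0 is the no-effect control and ±100 the full control effect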
Summary of the method: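 Screening format detects activators and inhibitors alike: ME-180 SIE-bla cells stimulated at 40 pM IL-6 for 5 hrs with compound, then dual-emission beta-lactamase read at 405 nm excitation.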

[3] = target: Glucocorticoid receptor (Homo sapiens) (UniProt P04150); assay: GR-GFP Redistribution (AID 450;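 active means compounds whose dose series gives a full or clear partial fitted curve of increased nuclear translocation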; further: potency means the concentration at half of the fitted maximal effect)
Glucocorticoid receptor (Homo sapiens), sequence (P04150 whole entry, looked up, the tested form may be a part): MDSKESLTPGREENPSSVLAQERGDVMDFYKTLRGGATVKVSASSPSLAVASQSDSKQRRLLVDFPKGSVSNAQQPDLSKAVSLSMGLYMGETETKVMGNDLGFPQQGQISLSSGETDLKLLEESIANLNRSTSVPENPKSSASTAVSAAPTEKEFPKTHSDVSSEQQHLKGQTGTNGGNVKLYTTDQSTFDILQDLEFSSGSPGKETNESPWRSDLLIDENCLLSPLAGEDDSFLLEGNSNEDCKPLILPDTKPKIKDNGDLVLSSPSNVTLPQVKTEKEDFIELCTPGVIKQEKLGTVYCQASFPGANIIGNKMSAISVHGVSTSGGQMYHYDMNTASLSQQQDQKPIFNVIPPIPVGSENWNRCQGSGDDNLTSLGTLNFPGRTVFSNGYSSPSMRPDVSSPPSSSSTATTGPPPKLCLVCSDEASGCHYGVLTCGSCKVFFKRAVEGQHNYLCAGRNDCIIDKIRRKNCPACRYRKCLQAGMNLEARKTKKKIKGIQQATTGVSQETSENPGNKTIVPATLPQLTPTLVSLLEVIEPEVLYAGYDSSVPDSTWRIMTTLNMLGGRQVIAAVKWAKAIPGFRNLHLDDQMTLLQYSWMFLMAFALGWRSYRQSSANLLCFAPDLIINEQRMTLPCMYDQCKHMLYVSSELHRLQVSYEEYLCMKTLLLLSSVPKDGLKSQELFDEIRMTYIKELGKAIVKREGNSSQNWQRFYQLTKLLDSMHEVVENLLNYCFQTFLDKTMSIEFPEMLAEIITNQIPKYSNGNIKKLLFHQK

[4] = target: Glucocorticoid receptor (Homo sapiens) (UniProt P04150); assay: GR-EFC Redistribution (AID 451; calls by dose curve; further: potency means the concentration at half of the fitted maximal effect); settings: CHO-K1 GR-EFC translocation, beta-gal luminescence, 2 h
Summary of the method: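 CHO-K1 cells expressing nuclear EA and GR-ED fragments of b-gal; compounds titrated up to 46 uM final, 2 h at 37 C. GR nuclear translocation read as complemented b-gal luminescence after 1 h RT detection.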

[5] = target: Mitogen-activated protein kinase 10 (Mus musculus) (UniProt Q61831); assay: JNK3 AlphaScreen Assay (AID 530);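 further: kinase came from lysate of stimulated human HepG2 cells; signal reports phosphorylation of biotinylated GST-cJun 1-79 at Ser73 with 10 µM ATP; on the % scale 0 is the no-effect control and ±100 the full control effect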
Summary of the method: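 Pre-activated (IL-1β/TNFα) JNK3 in HepG2 lysates phosphorylates biotin-GST-cJun(1-79), 10 uM ATP; anti-phospho-cJun(Ser73) AlphaScreen read at room temperature, pH 7.6 Tris buffer. Compounds pre-incubated 15 min as titrations.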

[6] = target: 3',5'-cyclic-AMP phosphodiesterase 4B (Homo sapiens) (UniProt Q07343); assay: qHTS Assay for Inhibitors of PDE-IV (AID 607; active means well fitted activation curve with a large enough effect in the main read-out, with a control signal flat, not every such curve was filed as active; further: % of control where 0% means no effect)
3',5'-cyclic-AMP phosphodiesterase 4B (Homo sapiens), sequence (Q07343 whole entry, looked up): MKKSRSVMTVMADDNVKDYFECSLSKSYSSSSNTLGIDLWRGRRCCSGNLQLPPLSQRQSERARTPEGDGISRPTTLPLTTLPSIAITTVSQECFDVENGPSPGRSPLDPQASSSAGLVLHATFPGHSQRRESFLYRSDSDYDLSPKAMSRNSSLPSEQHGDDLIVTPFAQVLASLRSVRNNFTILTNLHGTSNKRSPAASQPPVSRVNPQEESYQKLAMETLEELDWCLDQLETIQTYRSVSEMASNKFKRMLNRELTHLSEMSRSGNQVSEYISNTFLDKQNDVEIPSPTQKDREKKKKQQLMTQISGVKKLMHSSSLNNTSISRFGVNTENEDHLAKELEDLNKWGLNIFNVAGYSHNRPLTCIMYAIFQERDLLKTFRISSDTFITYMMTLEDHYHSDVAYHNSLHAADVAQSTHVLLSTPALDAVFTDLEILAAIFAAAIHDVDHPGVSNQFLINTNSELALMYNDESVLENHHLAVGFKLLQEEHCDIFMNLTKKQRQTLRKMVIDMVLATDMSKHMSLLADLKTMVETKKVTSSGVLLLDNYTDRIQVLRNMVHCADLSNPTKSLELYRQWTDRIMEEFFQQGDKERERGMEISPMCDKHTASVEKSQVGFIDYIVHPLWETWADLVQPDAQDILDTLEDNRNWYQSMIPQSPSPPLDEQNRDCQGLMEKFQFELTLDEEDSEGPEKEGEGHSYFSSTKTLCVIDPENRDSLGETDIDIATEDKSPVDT
Summary of the method: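 The readout is membrane depolarisation from a cAMP-sensing CNG channel, detected with a potential dye at ex 535/em 590. Cells were HEK293-derived (endogenous PDE-IV) at 1000 cells/well, titrated up to 22.9 uM final.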

[7] = target: Guanine nucleotide-binding protein G(i) subunit alpha-1 (Homo sapiens) (UniProt P63096); assay: qHTS Assay for Inhibitors of RGS12 GoLoco Motif Activity (Green Fluorophore) (AID 879; active means well fitted curve in the direction sought with a large enough effect; an effect the other way counts as inactive or inconclusive;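 further: 0% = labeled peptide with Gαi1 and full inhibition = labeled peptide alone without protein; negative values mean loss of peptide binding seen as reduced polarization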)
Guanine nucleotide-binding protein G(i) subunit alpha-1 (Homo sapiens), sequence (P63096 whole entry, looked up): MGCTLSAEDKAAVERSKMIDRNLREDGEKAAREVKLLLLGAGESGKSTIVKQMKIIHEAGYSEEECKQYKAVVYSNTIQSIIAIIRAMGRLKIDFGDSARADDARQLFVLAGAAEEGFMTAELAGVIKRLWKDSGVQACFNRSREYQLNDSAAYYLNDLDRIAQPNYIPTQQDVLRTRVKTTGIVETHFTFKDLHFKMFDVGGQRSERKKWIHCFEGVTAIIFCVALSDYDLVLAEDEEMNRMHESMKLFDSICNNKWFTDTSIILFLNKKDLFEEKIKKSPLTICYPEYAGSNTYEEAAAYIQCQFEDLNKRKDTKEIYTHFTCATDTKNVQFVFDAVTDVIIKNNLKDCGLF
Summary of the method: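 Fluorescence polarization assay: 50 nM Gαi1 with 10 nM FITC-labeled RGS12 GoLoco peptide in 10 mM Tris pH 7.5, 150 mM NaCl, 0.1 mM GDP, 0.05% NP40, 10 min at room temperature with compound.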

[8] = qHTS Assay for Identification of Small Molecule Antagonists for NFkB Signaling Pathway (AID 895; active means well fitted inhibition curve with a large enough effect in the signal ratio, with a control signal flat, not every such curve was filed as active; the % refers to the signal ratio; further: on the % scale 0 is the no-effect control and ±100 the full control effect)
Summary of the method: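 ME-180 NFkB-bla cells (beta-lactamase under NFkB response element), plated overnight, treated with compound then 10 pM TNF alpha (about EC50) for 5 hrs at 37 C. LiveBLAzer FRET read at 460/530 nm emission, 405 nm excitation.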

[9] = qHTS Assay for Identification of Small Molecule Agonists for Thrombopoietin (TPO) Signaling Pathway (AID 917; active means well fitted curve in the direction sought with a large enough effect; an effect the other way counts as inactive or inconclusive; further: on the % scale 0 is the no-effect control and ±100 the full control effect)
Summary of the method: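 Luminescence from a Glycoprotein IIb promoter–driven luciferase reporter served as read-out in murine Ba/F3 cells carrying the human TPO receptor. Cells, deprived of IL-3 overnight, received compounds with 26 pM TPO and were incubated 24 hrs at 37 C.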

[10] = target: Pyruvate kinase (Leishmania mexicana) (UniProt Q27686); assay: qHTS Validation Assay for Inhibitors of Leishmania Mexicana Pyruvate Kinase (AID 945; active means well fitted curve in the direction sought with a large enough effect; an effect the other way counts as inactive or inconclusive;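 further: 0% = DMSO only neutral control wells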)
Pyruvate kinase (Leishmania mexicana), sequence (Q27686 2-499 E452W): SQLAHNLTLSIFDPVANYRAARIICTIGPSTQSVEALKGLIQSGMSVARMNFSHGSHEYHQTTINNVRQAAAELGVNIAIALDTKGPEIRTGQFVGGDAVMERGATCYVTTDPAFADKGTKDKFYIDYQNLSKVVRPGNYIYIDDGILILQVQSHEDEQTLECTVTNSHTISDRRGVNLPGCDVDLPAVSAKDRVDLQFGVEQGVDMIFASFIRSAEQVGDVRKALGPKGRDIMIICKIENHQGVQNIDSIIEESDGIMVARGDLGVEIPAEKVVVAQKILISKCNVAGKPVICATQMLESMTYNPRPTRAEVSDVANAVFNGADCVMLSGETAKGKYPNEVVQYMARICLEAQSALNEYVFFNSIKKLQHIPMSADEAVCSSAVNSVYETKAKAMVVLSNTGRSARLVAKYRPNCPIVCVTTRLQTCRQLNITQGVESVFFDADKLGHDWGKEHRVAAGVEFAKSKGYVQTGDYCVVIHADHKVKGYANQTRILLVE
Summary of the method: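 Eight-point qHTS titrations in triplicate, data normalized to DMSO neutral control. Reaction: 0.2 nM LmPYK E451W mutant, 0.5 mM PEP, 0.1 mM ADP, 7 mM MgCl2, pH 7.2, one hour at room temperature; luminescent ATP detection.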

[11] = target: Pyruvate kinase PKM (Homo sapiens) (UniProt P14618); assay: qHTS Assay for Activators of Human Muscle Pyruvate Kinase (AID 954; active means well fitted curve in the direction sought with a large enough effect, not every such curve was filed as active;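 further: 0% = uninhibited enzyme and -100% = no enzyme or full thiadiazolimine inhibition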)
Pyruvate kinase PKM (Homo sapiens), sequence (P14618 whole entry, looked up): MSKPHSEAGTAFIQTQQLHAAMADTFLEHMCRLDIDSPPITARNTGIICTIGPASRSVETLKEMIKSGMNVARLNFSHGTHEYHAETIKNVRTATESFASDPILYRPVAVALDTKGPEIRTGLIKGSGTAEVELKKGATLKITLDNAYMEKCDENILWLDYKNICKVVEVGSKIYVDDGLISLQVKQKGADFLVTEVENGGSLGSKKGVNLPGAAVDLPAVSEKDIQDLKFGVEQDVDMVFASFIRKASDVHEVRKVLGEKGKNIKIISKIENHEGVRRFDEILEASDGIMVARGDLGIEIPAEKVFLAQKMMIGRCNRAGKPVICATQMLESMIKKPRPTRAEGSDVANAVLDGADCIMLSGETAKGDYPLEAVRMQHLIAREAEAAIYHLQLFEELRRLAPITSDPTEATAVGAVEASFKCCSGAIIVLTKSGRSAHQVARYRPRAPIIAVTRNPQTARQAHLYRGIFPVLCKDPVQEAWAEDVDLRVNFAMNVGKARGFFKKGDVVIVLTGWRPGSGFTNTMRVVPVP
Summary of the method: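 Reaction: 0.1 nM purified PKM2 with 0.5 mM phosphoenolpyruvate and 0.1 mM ADP, room temperature, 1 h. Readout: luciferase-based ATP luminescence after stop reagent. Activators judged against a 0.3 nM enzyme column.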

[12] = target: Alpha-galactosidase A (Homo sapiens) (UniProt P06280); assay: Counterscreen for Glucocerebrosidase Inhibitors: qHTS Assay for Human alpha-Galactosidase at pH 4.5 (AID 992; active means well fitted curve in the direction sought with a large enough effect; an effect the other way counts as inactive or inconclusive; further: 0% is about no effect)
Alpha-galactosidase A (Homo sapiens), sequence (P06280 whole entry, looked up): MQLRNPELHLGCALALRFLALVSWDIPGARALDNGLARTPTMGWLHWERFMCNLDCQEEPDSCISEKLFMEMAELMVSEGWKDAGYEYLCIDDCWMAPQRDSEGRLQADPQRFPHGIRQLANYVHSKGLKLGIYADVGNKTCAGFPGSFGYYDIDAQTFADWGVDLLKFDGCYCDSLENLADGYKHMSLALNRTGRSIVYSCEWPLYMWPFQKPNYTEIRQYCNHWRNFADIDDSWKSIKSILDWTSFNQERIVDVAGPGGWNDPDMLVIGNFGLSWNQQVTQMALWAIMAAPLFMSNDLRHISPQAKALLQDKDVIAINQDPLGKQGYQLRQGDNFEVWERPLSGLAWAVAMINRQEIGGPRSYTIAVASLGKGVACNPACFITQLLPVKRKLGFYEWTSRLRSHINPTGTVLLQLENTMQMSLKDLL
Summary of the method: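 Concentration-response curves (0.7 nM to 77 uM final) were modeled with the Hill equation to give AC50. Reactions: 2 nM enzyme, 80 uM fluorogenic alpha-galactoside, pH 4.5 citric acid buffer, 20 min, room temperature.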

[13] = target: alpha-glucosidase (Oryza sativa, rice) (UniProt Q653V4); assay: Counterscreen for Glucocerebrosidase Inhibitors: qHTS Assay for Rice alpha-Glucosidase at pH 5.0 (AID 997; active means well fitted curve in the direction sought with a large enough effect; an effect the other way counts as inactive or inconclusive;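 further: 0% = full activity with enzyme and -100% = basal without enzyme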)
Summary of the method: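 Rice alpha-glucosidase (4 nM final) with 400 uM 4-methylumbelliferyl-alpha-D-glucopyranoside in citrate buffer pH 5.0, 20 min at room temperature, stopped at pH 10; fluorescence 365/440 nm, compounds 0.7 nM–77 uM, AC50 from Hill fits.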

CCCc1cc(=O)oc2c(CN3CCN(C)CC3)c(O)c(Cl)cc12
inactive: activity change, negative = inhibition [1] -0.941% | activity, negative = inhibition [2] -1.37% | Potency [3] > 20.6 µM

Cc1nc(/N=C(\N)Nc2ccccc2)nc2ccccc12
inactive: activity change, negative = inhibition [1] -14.5% | activity, negative = inhibition [2] -26.3% | Potency [3] > 20.6 µM

COc1cccc(NC(=O)C2CC(=O)n3cnnc3S2)c1 (configuration not stated)
inactive: activity change, negative = inhibition [1] -17.5% | activity, negative = inhibition [2] -7.33% | Potency [3] > 20.6 µM

Cc1nc(N2CCN(Cc3ccccc3)CC2)c(C#N)c2c1COC(C)(C)C2
inactive: activity change, negative = inhibition [1] -29.1% | activity, negative = inhibition [2] -15.6% | Potency [3] > 20.6 µM

CCOC(=O)C1=C(C)NC(C)=C(C(=O)OC)[C@@H]1c1cccc(Cl)c1Cl
inactive: activity change, negative = inhibition [1] -13.1% | activity, negative = inhibition [2] -13.3% | Potency [3] > 20.6 µM | Potency [4] > 20.6 µM | Potency [5]

CCOc1ccc(-c2nn3c(-c4ccc(OC)cc4)nnc3s2)cc1
inactive: activity change, negative = inhibition [1] -1.24% | activity, negative = inhibition [2] 24.4% | Potency [3] > 20.6 µM

CC(=O)O[C@@H]1[C@H]([N+]2(C)CCCCC2)C[C@@H]2[C@@H]3CC[C@@H]4C[C@@H](OC(C)=O)[C@H]([N+]5(C)CCCCC5)C[C@@]4(C)[C@H]3CC[C@]21C
inactive: activity change, negative = inhibition [1] 13.6% [at 38 µM] | activity, negative = inhibition [2] 18.1% [at 38 µM] | Potency [3] > 46 µM | Potency [4] > 46 µM | Potency [5] | Potency [6] | outcome [7] | Potency [8] | Potency [9] | Potency [10] | outcome [11] | outcome [12] | outcome [13]

O=C(CSc1nc2ccccc2c(=O)n1CC1CCCCC1)N1CCOCC1
inactive: activity change, negative = inhibition [1] -23.4% | activity, negative = inhibition [2] -21.6% | Potency [3] > 20.6 µM

Cc1c(C)c2cc(Cl)c(O)c(CN3CCCC(C)C3)c2oc1=O (configuration not stated)
inactive: activity change, negative = inhibition [1] 14.1% | activity, negative = inhibition [2] -3.87% | Potency [3] > 20.6 µM

COc1ccccc1N1CCN(CCCCOc2ccc(F)cc2)CC1
inactive: activity change, negative = inhibition [1] 18.8% | activity, negative = inhibition [2] 5.73% | Potency [3] > 20.6 µM
